Measured values reported in the supplement of paper PMC11417369.
The full ranking holds about 25,000 sequences; the median of “ln(normalized median fluorescence intensity)” is about 7.1, and the highest 2% start at about 10. The list comes from a sample in which the highest values are over-represented; it also holds similar and randomly drawn sequences.

Each sequence was assayed on PfSIP2 AP2 domain 1 (GST-tagged) (assay: gcPBM binding intensity (ln(normalized median fluorescence intensity)); higher = stronger DNA binding).
Summary of the method: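 Binding intensity is the highest Masliner-normalised natural-log median intensity over replicate spots in either probe orientation. To obtain it, GST-tagged P. falciparum DNA-binding domains made in E. coli were incubated for 1 h on an Agilent 4 × 180k array of primer-extended double-stranded 36-bp intergenic genomic probes plus negative controls. Detection used Alexa488 anti-GST antibody with scanning at 488 nm.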

Row | Sequence | gcPBM binding intensity (ln)
1 | AATAATGAATTGAAATGTACATATTTTTATTAATAC [XGTACX_site8899] | 7.15
2 | TATATATATATATATGTGCACATATTTATATGTTTT | 9.47
3 | TACGCACAAAAATATACACACACACCGATATATTTA [CACACA_site9213] | 7.15
4 | CAAATATATATTTATTGTACATATTGTTTATATGGT [XGTACX_site5246] | 7.14
5 | AAATGAATATTCATAGTGCAATATATAAATGAAAAT | 7.94
6 | AATAGAACAAATAAAACACACACATATATATATATA [CACACA_site8893] | 9.42
7 | CTTTCTATATAAAATCGTACATATATAATATTATAT [XGTACX_site5807] | 7.3
8 | TAAAAATAATTTGCATGTACATAGGTCGATGTATTT [XGTACX_site1357] | 7.08
9 | ATATTTTTATTTTCTTTACACACCACATAATTTTTT [CACACA_site4060] | 7.09
10 | TTTTGTTTTTAGTTTATACACACCATATTAATATAA [CACACA_site3102] | 7.27
11 | AAATAAAAAGGGTGCACACAAAAATATATATATATA [CACACA_site1728] | 12.4
12 | ATATATATATAGTGCACACATATAAAATATATATAA [CACACA_site2745] | 10.3
13 | AATAATAATAGAAACACACACACATTTTTAAGAATA [CACACA_site6692] | 6.74
14 | AGCATTAAAAATGGAATGGAATTAAGCTATATATTA [CACACA_negctrl_site1571] | 6.63
15 | CTCATTTTGTTAATGGTGCAAAAAAAAAAAAAAAAA | 11
16 | TGATTCTAACTTATGGTGCAACATTATGGACACCGT | 10.7
17 | CATATAATAAATAATTGTACTTGATATAATATTATG [XGTACX_site3562] | 6.91
18 | TTTTGTTATTTTTCAGTGCAATATGATAATAATATA | 7.72
19 | AGTGCATAATATTTATGTACGTATCACATATATTTT [XGTACX_site5166] | 9.05
20 | ATTTATTTATTTATATGTACATATATATATATATAT [XGTACX_site339] | 9.54
21 | TTAAAAAAATATAATACACACCAAAAATATGCACAT [CACACA_site5209] | 9.27
22 | TTATAATTTTAATGTGCACACAATTAAAATATTATA [CACACA_site5172] | 9.21
23 | ATAATTCCATAAAATAGACACACGAATGTATAATAT [CACACA_site477] | 7

Row | Sequence | gcPBM binding intensity (ln)
24 | AATAGTCGGGTGCATACACACCTTAAATATAATATA [CACACA_site8271] | 11.3
25 | TTCTTGTTCCTGAAAGTGCATATAACAAAAATAACA [GTGCAC_site9635] | 9.52
26 | TTTTGAAGTAACAAATAAATAAATAAATATATAAAA [GTGCAC_negctrl_site517] | 6.92
27 | TTGATTACACTGAAGTGTACATATATATATATATAT [XGTACX_site3532] | 9.07
28 | AATAAATAGATATATACACACATATATGTGTACATA [CACACA_site7476] | 7.06
29 | AGGTAGAAAAAAGACACACACATTATGTATATATAT [CACACA_site377] | 7.6
30 | GTTGTGTAATTCGTAACACACATAAAATATATATAA [CACACA_site6059] | 6.97
31 | TATGTGTATTTATTTGCATGTTGGTTGTATTTTTTC [TGCATGCA_site479] | 6.93
32 | TATATAATATAATTGACATGCAACCATTTTCGTGAA [TGCATGCA_site458] | 6.84
33 | GCTTTAATCTGAAAGTGTACAGATAATATATTTATA [XGTACX_site2462] | 7.15
34 | TTTATTTTATCATTTGCACACGCACCCAGACATAAA [CACACA_site4347] | 10.8
35 | GTGTATTTTGTGCGCACACACATGCAAAAAGAAATA [CACACA_site6660] | 9.54
36 | AAAATTTATAGTATGGTGCATAAAAATATATATATA | 10.3
37 | TAAGAAATAAATAGTACACACATAGACACACGCACA [CACACA_site6821] | 8
38 | CACCCTTTACACAAGGTGCATACTTTATTATATTTT [GTGCAC_site9778] | 10.6
39 | TTGTTCATATTTTTTATTGTGTTAATATTTATAAAA [GTGCAC_negctrl_site423] | 7.28
40 | TTTATGAAACAGTGCACACATAAAAATAAATACATA [CACACA_site5631] | 11.2
41 | TGCAAAAAATTCCACACACACACACGCATATAAATA [CACACA_site6696] | 7.27
42 | TATAGATAAGAATATGCACACATTTTATTTTTTTTT [CACACA_site1982] | 7.16
43 | TTTTTTGTTAAACCGGTGCATATAAATATATATATA [GTGCAC_site9989] | 9.54
44 | GGTGCACCCATATACACACACAAATACAATGATAAA [CACACA_site1132] | 12.4
45 | TAAAGAAATAAATACATACACACATATATATATATA [CACACA_site3363] | 9.69
46 | CATTAACATTTTATTACACACAATAATTTATAAGTA [CACACA_site4083] | 7.06

Row | Sequence | gcPBM binding intensity (ln)
47 | TATATGGAGAGATATGCACACTGTATGAATGCCCCC [CACACA_site8853] | 9.32
48 | CATATAATTTTATGGGTGCATTTTTTTGTAAGACCA | 11.1
49 | AAAATGAAGAAGTGCACACATATATATATTTATATA [CACACA_site507] | 10.7
50 | ACACATAATATAAAGGTGCTATATTGTATTCATTTT [GTGCAC_site9457] | 8.36
51 | ATATATATATTTTATGCATGTTCATTTTCTATATTT [TGCATGCA_site442] | 8.1
52 | TATTTTAACATTAGGTGTACATACAAAAATAAAAAT [XGTACX_site8577] | 7.37
53 | AAATACATAACTTAAAATTTGTTCATATCTATACAT [TGCATGCA_negctrl_site249] | 6.94
54 | ATATAAAGTATGTTAGTGCACTTTTTTTTTTTTTTT [GTGCAC_site9419] | 11.2
55 | ATATATATATTTATATTTATATGTAAATATCAACGT [TGCATGCA_negctrl_site32] | 8.59
56 | CACGCGCACCAACACACACACACACCCATATATATA [CACACA_site2204] | 10.6
57 | TATATATATATATATACATGCATATTTTTTATTTTT [TGCATGCA_site464] | 9.67
58 | ATGTCATAAATGTACGCACACATACATAAACATATA [CACACA_site4530] | 7.33
59 | AAATATAATAATAATTTAAGAATCTAATATTTTATA [CACACA_negctrl_site831] | 6.59
60 | ATAGTATCTGGTAGCTGTACGAGTCGTATAGTGCAG [XGTACX_site2542] | 8.25
61 | ATAGTTTTATATAAATGTACAAATGATTTCAAATAG [XGTACX_site8236] | 7.08
62 | ACATACATATGTAAATGTACAAAATATCCATAGATT [XGTACX_site2782] | 6.81
63 | ATAATTAAAAATAATATATATATAATATGATATTAT [GTGCAC_negctrl_site194] | 6.94
64 | TTATATTTAGTATATGCACACTTTATGTTTGTTATT [CACACA_site5163] | 7.74
65 | CTAAAAATCTTTTGTTGTACTTTTAGATAATCAGGA [XGTACX_site3968] | 7.06
66 | ATTTTTTTTTTTTTTATTCCCCTTTCGAAAAAAACC [CACACA_negctrl_site1139] | 7.18
67 | ATTGTAAGGAAACACACACACATATATATGTATATA [CACACA_site676] | 7.07
68 | GGAAAAAATATATGCACACCCCCCAAAAAAAAAAAA [CACACA_site2222] | 9.73
69 | GTACATATATACATTACACACGGTTTGATTTAAAAA [CACACA_site3379] | 7.26

Row | Sequence | gcPBM binding intensity (ln)
70 | TAGTTTTTTATAAAATTATTTATATAAAGGTAAAAA [CACACA_negctrl_site490] | 7.1
71 | TATATATATAATGTTTGTACATATTAAATATATATG [XGTACX_site407] | 8.3
72 | TTTTCAATATATTAATGTACGAATACGCAAATAAGA [XGTACX_site1613] | 7.23
73 | TTGAAAAATCAGCACACACACAAATACATACATATT [CACACA_site7505] | 7.03
74 | AATAATAAAGTGAACACACACATATAATATATATAT [CACACA_site4143] | 8.41
75 | GAGAAATTTATACATACACACATATATATATTATAT [CACACA_site4038] | 7.16
76 | TAGATTATTATACTAGTGCAAATTATTTAAGAAAAA | 8.09
77 | TTTTAAGGTGTGAAGGTGCAAAAAGGTAAATAGGAA | 10.8
78 | GAATAATATGGACATACACACATATACATACCTATA [CACACA_site7075] | 7.25
79 | TTTAACTTTTATATAACACACATATTGTAATTATGT [CACACA_site6486] | 7.05
80 | TGTTAAAAAATGGATGCACACATTAAATAAAAAGTA [CACACA_site1660] | 8.9
81 | AAAAAATAAAAAATATGTACACATTCAAAATTTTAC [XGTACX_site8479] | 6.91
82 | TTTTAAAAACGGCATGCATGTAATACATGGAAGGAA [TGCATGCA_site480] | 7.46
83 | ATAGGACCTATGTGCCCATGGGTACATTAAAAAAAA [CACACA_negctrl_site1465] | 6.83
84 | TTGTTGTATTATTTATGTACATATGTATATGTATAT [XGTACX_site1315] | 7.17
85 | AAAAAAAAAAACAATACATGCATAATATTAATAAAA [TGCATGCA_site913] | 6.96
86 | TATAAATACATACGTACACACAAATATTAAAATATA [CACACA_site5129] | 7.35
87 | GAAAAATATATTCTGGTGCATGAATAAAATCATAAA | 10.2
88 | CATGAGGTATAAAAGGTGCAAATTAATGAGAACATT | 11.1
89 | TCTGTATATTTCGCGCGTACGAACAAATTGATAATT [XGTACX_site7965] | 7.11
90 | GTTAACAAATAATGCACACAAATGGATAAAATTATA [CACACA_site3725] | 7.68
91 | GCCAATAAAGATGTGGTGCATTATATATATATATAT | 10.6
